# Measured values from the supplement of paper PMC10037445.
# Over roughly 2,900 compounds, “NF-kB SEAP reporter activity, fold change vs agonist alone” has its median near 0.99; the highest 2% begin near 2.6. The entries come from a sample that favours the highest values as a whole.
# Tests used:
# RAW-Dual [1] = assay: NF-kB SEAP reporter activity, fold change vs agonist alone; higher = enhanced NF-kB activity; details: library stock concentration (final ~1000-fold dilution): 10 mM
# In short: (§1)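 After 50 nL of library stock was delivered by pin tool to RAW-Dual macrophages (50,000 cells/well, DMEM, 384-well plates), a PRR agonist was added 1 h later and the plates were kept at 37 °C, 5% CO2. Twenty hours later, IRF was read from supernatant by QuantiLuc luminescence and NF-κB by QuantiBlue absorbance at 620 nm. Reporter activity is stated as fold change over agonist-alone wells. Wells with IncuCyte confluency under 70% of agonist controls in both mask sets were counted as cytotoxic.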
# RAW-Dual [2] = assay: NF-kB SEAP reporter activity, fold change vs agonist alone; cytotoxicity flag (confluency mask): not cytotoxic; higher = enhanced NF-kB activity
# In short: as §1
# RAW-Dual [3] = assay: NF-kB SEAP reporter activity, fold change vs agonist alone; cytotoxicity flag (confluency mask): cytotoxic (confluency <70% of control); higher = enhanced NF-kB activity
# In short: as §1
# [4] = cytotoxicity flag (confluency mask): cytotoxic (confluency <70% of control), agonist: Imiquimod (TLR7) […]
# [5] = cytotoxicity flag (confluency mask): cytotoxic (confluency <70% of control), agonist: MPLA (TLR4) […]
# [6] = cytotoxicity flag (confluency mask): not cytotoxic, agonist: Imiquimod (TLR7) […]
# [7] = cytotoxicity flag (confluency mask): not cytotoxic, agonist: MPLA (TLR4) […]
# [8] = agonist: ODN 1826 (TLR9) 0.5 ug/mL
# [9] = agonist: Pam2CSK4 (TLR2/6) 0.1 ug/mL
# [10] = agonist: Pam3CSK4 (TLR2/1) 0.1 ug/mL
compound,measurement,setting,value
COc1cc(OCc2cccc(-c3ccccc3)c2C)cc(OC)c1CN1CCCCC1C(=O)O (stereo not given),NF-kB SEAP reporter activity,RAW-Dual [1]; [4],1.22
same,NF-kB SEAP reporter activity,RAW-Dual [1]; [5],1.03
Cc1nccn1CC1CCc2c(c3ccccc3n2C)C1=O.Cl (stereo not given),NF-kB SEAP reporter activity,RAW-Dual [1]; [6],0.917
same,NF-kB SEAP reporter activity,RAW-Dual [1]; [7],0.785
Cc1nccn1CC1CCc2c(c3ccccc3n2C)C1=O.Cl (stereo not given) (library stock concentration (final ~1000-fold dilution): 10 mM),NF-kB SEAP reporter activity,RAW-Dual [2]; agonist: LPS (TLR4) 0.1 ug/mL,0.91
same,NF-kB SEAP reporter activity,RAW-Dual [2]; [8],0.853
same,NF-kB SEAP reporter activity,RAW-Dual [2]; [9],0.901
same,NF-kB SEAP reporter activity,RAW-Dual [2]; [10],1.11
COc1cc2ncnc(Nc3ccc(F)c(Cl)c3)c2cc1NC(=O)/C=C/CN1CCCCC1 (library stock concentration (final ~1000-fold dilution): 10 mM),NF-kB SEAP reporter activity,RAW-Dual [3]; agonist: LPS (TLR4) 0.1 ug/mL,0.266
same,NF-kB SEAP reporter activity,RAW-Dual [3]; [8],0.26
same,NF-kB SEAP reporter activity,RAW-Dual [3]; [9],0.179
same,NF-kB SEAP reporter activity,RAW-Dual [3]; [10],0.384
C#Cc1cccc(Nc2ncnc3cc(OCCOC)c(OCCOC)cc23)c1 (library stock concentration (final ~1000-fold dilution): 10 mM),NF-kB SEAP reporter activity,RAW-Dual [2]; agonist: LPS (TLR4) 0.1 ug/mL,4.68
same,NF-kB SEAP reporter activity,RAW-Dual [2]; [8],1.33
same,NF-kB SEAP reporter activity,RAW-Dual [2]; [9],0.887
same,NF-kB SEAP reporter activity,RAW-Dual [2]; [10],0.935
C#Cc1cccc(Nc2ncnc3cc(OCCOC)c(OCCO)cc23)c1.Cl (library stock concentration (final ~1000-fold dilution): 10 mM),NF-kB SEAP reporter activity,RAW-Dual [2]; agonist: LPS (TLR4) 0.1 ug/mL,4.71
same,NF-kB SEAP reporter activity,RAW-Dual [2]; [8],1.41
same,NF-kB SEAP reporter activity,RAW-Dual [2]; [9],1.02
same,NF-kB SEAP reporter activity,RAW-Dual [2]; [10],1.87
C#Cc1cccc(Nc2ncnc3cc(OC)c(NC(=O)N4CC5CCN(C)C5C4)cc23)c1 (stereo not given),NF-kB SEAP reporter activity,RAW-Dual [1]; [6],1.09
same,NF-kB SEAP reporter activity,RAW-Dual [1]; [7],1.4
C#Cc1cccc(Nc2ncnc3cc(OCCOC)c(OCCOC)cc23)c1.Cl (library stock concentration (final ~1000-fold dilution): 2 mM),NF-kB SEAP reporter activity,RAW-Dual [2]; agonist: LPS (TLR4) 0.1 ug/mL,2.26
same,NF-kB SEAP reporter activity,RAW-Dual [2]; [8],0.972
same,NF-kB SEAP reporter activity,RAW-Dual [2]; [9],0.853
same,NF-kB SEAP reporter activity,RAW-Dual [2]; [10],1.1
COc1cc2ncnc(Nc3cccc(Cl)c3F)c2cc1OC(=O)N1CCN(C)CC1C (stereo not given) (library stock concentration (final ~1000-fold dilution): 10 mM),NF-kB SEAP reporter activity,RAW-Dual [2]; agonist: LPS (TLR4) 0.1 ug/mL,1.19
same,NF-kB SEAP reporter activity,RAW-Dual [2]; [8],0.84
same,NF-kB SEAP reporter activity,RAW-Dual [2]; [9],1.19
same,NF-kB SEAP reporter activity,RAW-Dual [2]; [10],1.1
COc1cc2ncnc(Nc3ccc(F)c(Cl)c3)c2cc1NC(=O)/C=C/CN1CCCCC1,NF-kB SEAP reporter activity,RAW-Dual [1]; [4],2.28
same,NF-kB SEAP reporter activity,RAW-Dual [1]; [5],1.52
COc1cc2ncnc(Nc3cccc(Cl)c3)c2cc1OC (library stock concentration (final ~1000-fold dilution): 10 mM),NF-kB SEAP reporter activity,RAW-Dual [3]; agonist: LPS (TLR4) 0.1 ug/mL,1.59
same,NF-kB SEAP reporter activity,RAW-Dual [3]; [8],0.692
same,NF-kB SEAP reporter activity,RAW-Dual [3]; [9],0.764
same,NF-kB SEAP reporter activity,RAW-Dual [3]; [10],1.02
COc1cc2ncnc(Nc3ccc(O)cc3)c2cc1OC (library stock concentration (final ~1000-fold dilution): 10 mM),NF-kB SEAP reporter activity,RAW-Dual [2]; agonist: LPS (TLR4) 0.1 ug/mL,0.948
same,NF-kB SEAP reporter activity,RAW-Dual [2]; [8],0.826
same,NF-kB SEAP reporter activity,RAW-Dual [2]; [9],0.971
same,NF-kB SEAP reporter activity,RAW-Dual [2]; [10],0.867
